Measurements taken from the supplement of paper PMC11732987, “Enantioselective OTUD7B fragment discovery through chemoproteomics screening and high-throughput optimisation” (Communications Chemistry, 2025).

Legend:
Assay in all cases: log2 ratio of Biotin-Ahx-Ub-VS probe labelling (fragment/DMSO); higher = less target engagement (more negative = stronger competition), active = hit call of the paper (q ≤ 0.05, log2 ratio ≤ -1)
Conditions in all cases: compound concentration: 200 uM; treatment time: 3 h
OTUD6B = target: T1, OTUD6B (UniProt Q8N6M0)
T1 sequence (whole entry): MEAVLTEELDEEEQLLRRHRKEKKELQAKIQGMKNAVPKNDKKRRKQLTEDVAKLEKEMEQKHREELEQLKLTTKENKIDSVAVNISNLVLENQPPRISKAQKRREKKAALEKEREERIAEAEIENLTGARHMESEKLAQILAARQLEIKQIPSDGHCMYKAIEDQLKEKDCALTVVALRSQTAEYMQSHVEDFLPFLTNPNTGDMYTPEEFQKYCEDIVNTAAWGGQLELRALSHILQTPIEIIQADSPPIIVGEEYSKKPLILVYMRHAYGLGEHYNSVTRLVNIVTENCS
Outline: (§1)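 Lysate from HEK293T cells, 495 µg per sample in Tris/CHAPS/IGEPAL buffer with protease inhibitors, was treated for 3 h in triplicate with fragment at 200 µM or vehicle. Biotin-Ahx-Ub-VS was next added at 0.5 µM final for 1 h. The labelled DUBs were enriched with NeutrAvidin, digested with LysC and trypsin, and run by diaPASEF LC-MS/MS, with values given as average log2 fragment/vehicle ratios by unpaired t-test on global-median-normalised Spectronaut quantities of proteins with ≥2 unique peptides.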

OTUD7B = target: T2, OTUD7B (UniProt Q6GQQ9)
T2 sequence (whole entry): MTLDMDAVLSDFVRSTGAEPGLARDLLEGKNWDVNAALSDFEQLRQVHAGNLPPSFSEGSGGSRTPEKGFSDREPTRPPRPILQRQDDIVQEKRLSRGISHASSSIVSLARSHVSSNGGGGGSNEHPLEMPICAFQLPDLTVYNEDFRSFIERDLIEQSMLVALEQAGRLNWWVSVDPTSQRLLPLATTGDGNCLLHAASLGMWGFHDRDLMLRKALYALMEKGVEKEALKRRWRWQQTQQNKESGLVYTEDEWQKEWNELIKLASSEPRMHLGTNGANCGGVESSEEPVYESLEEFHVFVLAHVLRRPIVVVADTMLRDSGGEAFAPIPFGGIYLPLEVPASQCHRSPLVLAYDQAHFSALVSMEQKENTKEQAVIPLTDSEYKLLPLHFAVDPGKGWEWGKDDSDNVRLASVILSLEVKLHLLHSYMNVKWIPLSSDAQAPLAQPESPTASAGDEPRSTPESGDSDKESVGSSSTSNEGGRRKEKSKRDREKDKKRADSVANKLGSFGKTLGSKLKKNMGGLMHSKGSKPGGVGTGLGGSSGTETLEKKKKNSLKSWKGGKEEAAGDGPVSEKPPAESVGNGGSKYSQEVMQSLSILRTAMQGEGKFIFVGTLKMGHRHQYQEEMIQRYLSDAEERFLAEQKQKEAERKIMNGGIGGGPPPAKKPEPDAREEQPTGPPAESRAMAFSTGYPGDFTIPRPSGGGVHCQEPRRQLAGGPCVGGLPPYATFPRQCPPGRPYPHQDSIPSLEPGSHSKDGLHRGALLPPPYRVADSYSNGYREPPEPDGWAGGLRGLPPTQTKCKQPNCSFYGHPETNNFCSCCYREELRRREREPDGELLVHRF
Outline: as §1

PRPF8 = PRPF8 (UniProt Q6P2Q9)
Outline: as §1

PSMD7 = target: T3, PSMD7 (UniProt P51665)
T3 sequence (whole entry): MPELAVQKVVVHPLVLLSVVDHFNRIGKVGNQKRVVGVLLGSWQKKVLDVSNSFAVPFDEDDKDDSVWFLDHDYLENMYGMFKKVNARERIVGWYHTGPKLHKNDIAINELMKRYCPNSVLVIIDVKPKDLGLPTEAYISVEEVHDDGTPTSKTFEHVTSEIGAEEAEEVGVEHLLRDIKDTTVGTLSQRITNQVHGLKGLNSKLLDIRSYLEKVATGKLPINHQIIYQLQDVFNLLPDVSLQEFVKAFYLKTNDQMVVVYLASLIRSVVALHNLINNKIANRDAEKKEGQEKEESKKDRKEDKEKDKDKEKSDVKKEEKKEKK
Outline: as §1

UCHL1 = UCHL1 (UniProt P09936)
Outline: as §1

UCHL3 = target: T4, UCHL3 (UniProt P15374)
T4 sequence (whole entry): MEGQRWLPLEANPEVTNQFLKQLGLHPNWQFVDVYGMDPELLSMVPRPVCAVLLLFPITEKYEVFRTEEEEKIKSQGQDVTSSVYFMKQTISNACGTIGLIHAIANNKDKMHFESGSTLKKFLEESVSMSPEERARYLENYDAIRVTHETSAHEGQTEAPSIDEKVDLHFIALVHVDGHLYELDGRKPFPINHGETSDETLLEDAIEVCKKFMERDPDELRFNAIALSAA
Outline: as §1

UCHL5 = target: T5, UCHL5 (UniProt Q9Y5K5)
T5 sequence (whole entry): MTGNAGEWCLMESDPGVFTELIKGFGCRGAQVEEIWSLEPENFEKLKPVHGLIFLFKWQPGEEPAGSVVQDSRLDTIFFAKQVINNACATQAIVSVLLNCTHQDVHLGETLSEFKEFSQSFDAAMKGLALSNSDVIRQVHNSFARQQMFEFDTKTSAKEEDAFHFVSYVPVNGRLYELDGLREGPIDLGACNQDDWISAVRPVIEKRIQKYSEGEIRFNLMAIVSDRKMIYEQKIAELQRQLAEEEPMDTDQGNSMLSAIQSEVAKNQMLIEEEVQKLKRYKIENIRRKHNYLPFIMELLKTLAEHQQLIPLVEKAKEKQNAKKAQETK
Outline: as §1

USP10 = USP10 (UniProt Q14694)
Outline: as §1

USP15 = target: T6, USP15 (UniProt Q9Y4E8)
T6 sequence (whole entry): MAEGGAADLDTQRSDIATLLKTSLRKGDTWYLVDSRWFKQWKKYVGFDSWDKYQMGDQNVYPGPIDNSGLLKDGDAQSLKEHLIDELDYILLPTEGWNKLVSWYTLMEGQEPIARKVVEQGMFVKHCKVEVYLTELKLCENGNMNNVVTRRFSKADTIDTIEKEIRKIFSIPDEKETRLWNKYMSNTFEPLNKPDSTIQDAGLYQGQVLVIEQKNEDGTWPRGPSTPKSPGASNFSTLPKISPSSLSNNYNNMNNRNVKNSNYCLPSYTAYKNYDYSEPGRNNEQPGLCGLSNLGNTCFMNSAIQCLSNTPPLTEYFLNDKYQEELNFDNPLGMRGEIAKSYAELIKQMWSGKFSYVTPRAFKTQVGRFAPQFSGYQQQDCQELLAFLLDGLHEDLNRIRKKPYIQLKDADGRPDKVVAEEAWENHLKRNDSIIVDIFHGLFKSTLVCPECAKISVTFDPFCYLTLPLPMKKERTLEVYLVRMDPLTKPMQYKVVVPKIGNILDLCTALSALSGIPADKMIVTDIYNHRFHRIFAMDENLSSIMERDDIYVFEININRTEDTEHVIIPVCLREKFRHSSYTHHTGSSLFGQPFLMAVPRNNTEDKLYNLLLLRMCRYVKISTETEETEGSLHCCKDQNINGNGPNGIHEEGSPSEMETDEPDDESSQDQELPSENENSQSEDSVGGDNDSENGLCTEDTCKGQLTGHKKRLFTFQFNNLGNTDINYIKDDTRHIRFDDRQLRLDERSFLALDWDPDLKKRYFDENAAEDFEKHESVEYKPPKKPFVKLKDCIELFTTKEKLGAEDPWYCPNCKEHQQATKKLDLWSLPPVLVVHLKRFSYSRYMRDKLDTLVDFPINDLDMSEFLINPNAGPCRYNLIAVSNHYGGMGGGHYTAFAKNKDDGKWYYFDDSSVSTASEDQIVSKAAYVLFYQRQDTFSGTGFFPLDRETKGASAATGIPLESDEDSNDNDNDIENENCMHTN
Outline: as §1

USP16 = USP16 (UniProt Q9Y5T5)
Outline: as §1

Measured: log2 ratio of Biotin-Ahx-Ub-VS probe labelling

Sequence of USP10 (Q14694 whole entry): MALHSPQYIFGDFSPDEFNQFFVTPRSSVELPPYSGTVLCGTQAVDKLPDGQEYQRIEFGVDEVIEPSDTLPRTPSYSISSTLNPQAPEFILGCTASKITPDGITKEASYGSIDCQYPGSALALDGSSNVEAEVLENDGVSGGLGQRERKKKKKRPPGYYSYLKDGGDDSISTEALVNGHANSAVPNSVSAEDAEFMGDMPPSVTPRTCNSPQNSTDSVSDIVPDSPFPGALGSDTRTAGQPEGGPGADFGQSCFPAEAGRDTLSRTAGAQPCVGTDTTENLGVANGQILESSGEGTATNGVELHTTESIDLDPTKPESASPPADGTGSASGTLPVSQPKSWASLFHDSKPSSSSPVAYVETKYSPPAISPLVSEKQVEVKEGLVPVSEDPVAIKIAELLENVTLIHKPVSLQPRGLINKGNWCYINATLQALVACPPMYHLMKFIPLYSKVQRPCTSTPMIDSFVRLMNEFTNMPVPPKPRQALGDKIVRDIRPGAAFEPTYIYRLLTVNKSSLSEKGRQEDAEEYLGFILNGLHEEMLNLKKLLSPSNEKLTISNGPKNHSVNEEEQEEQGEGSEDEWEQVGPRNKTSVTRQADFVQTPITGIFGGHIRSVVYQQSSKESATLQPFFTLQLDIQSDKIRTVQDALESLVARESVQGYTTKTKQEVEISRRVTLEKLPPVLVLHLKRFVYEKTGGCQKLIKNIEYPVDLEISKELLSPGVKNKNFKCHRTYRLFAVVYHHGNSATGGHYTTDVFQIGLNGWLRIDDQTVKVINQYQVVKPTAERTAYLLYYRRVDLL
Sequence of UCHL1 (P09936 whole entry, looked up): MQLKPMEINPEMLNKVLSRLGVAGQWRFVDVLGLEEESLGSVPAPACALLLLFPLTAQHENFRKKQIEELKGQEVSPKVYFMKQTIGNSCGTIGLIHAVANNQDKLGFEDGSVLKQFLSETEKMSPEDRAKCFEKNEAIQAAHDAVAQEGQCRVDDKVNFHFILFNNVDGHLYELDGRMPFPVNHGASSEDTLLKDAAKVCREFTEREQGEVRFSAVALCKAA
Sequence of USP16 (Q9Y5T5 whole entry, looked up): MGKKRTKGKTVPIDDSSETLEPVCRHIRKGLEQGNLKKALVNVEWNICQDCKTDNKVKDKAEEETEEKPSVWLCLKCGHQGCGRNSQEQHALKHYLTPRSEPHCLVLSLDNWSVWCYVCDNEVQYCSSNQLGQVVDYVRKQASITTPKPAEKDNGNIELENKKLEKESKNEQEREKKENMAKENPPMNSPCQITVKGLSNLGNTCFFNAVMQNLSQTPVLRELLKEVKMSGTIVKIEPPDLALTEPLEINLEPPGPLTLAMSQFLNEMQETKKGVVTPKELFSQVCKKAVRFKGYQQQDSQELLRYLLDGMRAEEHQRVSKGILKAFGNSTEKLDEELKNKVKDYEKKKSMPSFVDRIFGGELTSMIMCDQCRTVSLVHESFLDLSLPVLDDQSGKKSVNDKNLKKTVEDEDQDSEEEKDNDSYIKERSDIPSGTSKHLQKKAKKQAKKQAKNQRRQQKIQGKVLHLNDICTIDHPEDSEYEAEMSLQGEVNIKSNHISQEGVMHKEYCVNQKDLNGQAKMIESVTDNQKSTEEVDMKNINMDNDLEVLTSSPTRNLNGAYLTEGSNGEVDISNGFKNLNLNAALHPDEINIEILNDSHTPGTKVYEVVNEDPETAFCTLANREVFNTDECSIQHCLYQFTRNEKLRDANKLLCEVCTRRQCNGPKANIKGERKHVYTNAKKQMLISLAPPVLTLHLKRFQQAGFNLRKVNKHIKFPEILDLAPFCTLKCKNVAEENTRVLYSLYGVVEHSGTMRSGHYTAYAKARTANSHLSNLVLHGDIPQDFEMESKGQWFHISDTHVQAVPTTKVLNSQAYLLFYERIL

Cc1ccc(CC(CO)CNC(=O)CCl)cc1 (stereo not given)
active: OTUD7B -1.12 | UCHL1 -1.92
inactive: OTUD6B -0.264 | PRPF8 -0.059 | PSMD7 -0.169 | UCHL3 -0.121 | UCHL5 -0.474 | USP10 -0.0682 | USP15 -0.199 | USP16 0.217
